# Measured values published in the supplement of paper PMC6555819.
# Key:
# Test in all cases: PBM binding z-score (relative to random genomic background probes); higher = stronger binding; sequences stand for … in GC…GCGATTGACAGCGTAGAATGAAGG
# [1] = system: PPARg:RXRa DBDmut IVT, anti-RXR (DBD mutation: RXRa K156A/R161A, NR concentration 270 nM, RXRa partner concentration 90 nM)
# Method in brief: (§1)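 The probes on custom Agilent 4×180K protein-binding microarrays were double-stranded, with 34-nt variable regions bearing direct-repeat seeds, single-nucleotide variants, half-site ablations and random human genomic background sequences. Incubation lasted 1 h with ligand-free nuclear receptor dimers in PBS pH 7.4, 2% milk, 0.02% Triton X-100, 1 mM DTT, 0.2 mg/mL BSA and 0.4 mg/ml salmon testes DNA. Antibodies against each partner (one per run) detected bound dimers, and fluorescence scans were regression-normalized. Binding z-scores take the random background probes as reference.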
# [2] = system: PPARg:RXRa IVT, anti-PPARg (NR concentration 270 nM, RXRa partner concentration 90 nM)
# Method in brief: as §1
# [3] = system: PPARg DBDmut:RXRa IVT, anti-PPARg (DBD mutation: PPARg1 K132A/R137A, NR concentration 270 nM, RXRa partner concentration 90 nM)
# Method in brief: as §1
# [4] = system: PPARg DBDmut IVT, anti-PPARg (DBD mutation: PPARg1 K132A/R137A, NR concentration 270 nM)
# Method in brief: as §1
# [5] = system: PPARg homodimer (NR concentration 180 nM)
# Method in brief: as §1
# [6] = system: PXR:RXRa (NR concentration 270 nM, RXRa partner concentration 90 nM)
# Method in brief: as §1
# [7] = system: PXR homodimer (NR concentration 270 nM)
# Method in brief: as §1
# [8] = system: RARa:RXR (NR concentration 270 nM, RXRa partner concentration 90 nM)
# Method in brief: as §1
# [9] = system: RARa homodimer (NR concentration 270 nM)
# Method in brief: as §1
# [10] = system: RARb:RXRa (NR concentration 270 nM, RXRa partner concentration 90 nM)
# Method in brief: as §1
Sequence,PBM binding z-score [1],PBM binding z-score [2],PBM binding z-score [3],PBM binding z-score [4],PBM binding z-score [5],PBM binding z-score [6],PBM binding z-score [7],PBM binding z-score [8],PBM binding z-score [9],PBM binding z-score [10]
TGAATGAGGTAAAAGATCAGGGAACGTGGCGTCG,0.669,2.02,0.836,-0.202,0.305,-0.0852,-0.139,0.545,-0.524,0.0467
CGTCCAAGGTAAAAGGTCAGTGAAGAGATGACGG,0.99,3.62,-0.145,0.215,2.6,3.83,0.564,5.16,1.15,4.44
CAGCCTAGGTCAGGGCAAGTATAGGAGGAACGTT,1.79,2,-0.618,-1.17,0.755,0.56,-0.274,1.19,-0.273,3.7
TCGTGTAGATCAAGCAGGTTAAGAAAGCCTGAGT,1.24,-0.0546,-0.931,-0.429,0.148,0.421,0.251,0.318,0.0709,0.0461
TTGCCTAGGTCATGCGGGCCAGTATAGTGTCGGC,1.47,2.82,0.433,-0.575,0.753,1.39,-0.692,2.31,-0.448,3.82
TTACCAACGTGAGCTGAGGTCGTTGATCCAACTC,-0.844,-0.235,-0.101,-0.365,-0.384,1.52,0.291,0.951,-0.767,0.217
AGAACGAGGGCAATGAGTTGATAGCACGGGTGGC,3.48,2.48,0.306,0.0167,0.0111,1.54,2.95,0.443,0.212,2.04
TCTAGTTGGTCCAAGGTCACACACTCGAAATGCG,2.28,3.07,1.36,0.797,3.08,4.21,1.63,4.31,1.96,3.53
TCTGCTAGGTCAGTTGGCCAGCTAACGAGCTGCC,2.81,2.82,0.783,0.614,-0.509,-0.116,-0.845,0.0154,-1.78,3.44
CGAACTTGGTCAGAACAGGACAGTGAAGGATGAT,-0.158,0.0276,0.221,-0.53,-0.163,-0.41,0.0699,0.0937,-0.39,0.542
TAGCCTAGGTCAGATCCGGCCAGTATACGCTATA,0.634,1.52,0.095,-0.353,0.289,1.09,-0.796,1.12,-0.924,3.17
CGTCAAAGTTCAACTAAGGTAACATAAAGCACGC,0.273,2.52,1.34,1.66,3.27,5.54,3.1,4.35,1.57,5.25
TGTCAAAGATCAAAGGTAACGTAAGTATCCACAC,-0.516,2.24,1.24,1.01,0.484,1.26,-0.19,2.22,0.426,1.02
CCGCGTAGGTTATGGGGCATTCAGGCAACGGTGA,0.695,0.593,-1.12,-0.878,0.303,-0.0775,-0.606,0.609,0.000588,0.985
GCTTGTAGATGAAGGTTAAGAAAGACTAAGCTAA,0.000874,0.405,0.135,-0.0594,-0.126,0.0589,-0.403,0.444,-0.213,0.535
ATATGTAGGTTATATCCGGGTCATTCAGGCTATG,6.81,6.59,5.13,2.59,3.38,3.78,2.63,3.9,1.12,2.13
GCTCGGAGGACAGGGTCAGAGCTTTGTCCGTAGA,-0.294,0.104,-1.35,-1.12,-0.0128,1.22,-0.77,2.28,-1.04,2.55
CCTACTGGGCCAAATAGGTCATTGATGCCGATAA,4.31,4.63,0.236,-0.456,1.27,1.88,0.588,2.32,0.564,2.23
ACTCGGACGACAAAGGTCAGAGCTACGCCAGTGA,0.324,2.18,0.163,-0.0873,2.37,3.4,-0.377,4.48,0.552,4.17
AGAACGCGGGCACGCTGAGTTGATAGCAGAGTAG,0.0817,-0.217,-0.65,-1.15,-0.455,-0.502,-0.289,-0.215,-0.302,0.31
CCTACTGGGCCATTCAGAGGTCATTGAACATATG,4.56,4.39,0.0817,-0.464,3.64,5.2,3.45,5.13,1.15,3.23
GCTATTAGTTGAAAGGGCAACAGAATGATTCTCG,0.52,1.11,0.63,0.276,1.36,0.774,0.784,1.47,1.15,2.09
TCATATAGGTAAAGTTGAAAGTCGAACGATATGA,3.68,2.66,1.6,1.18,0.5,0.661,0.0596,0.908,0.307,1.08
CTAACAAGGTGAACAAGGTCGTTGATTACTATTC,4.02,3.71,0.498,0.744,0.877,2.67,1.4,2.21,0.514,2.27

Sequence,PBM binding z-score [1],PBM binding z-score [2],PBM binding z-score [3],PBM binding z-score [4],PBM binding z-score [5],PBM binding z-score [6],PBM binding z-score [7],PBM binding z-score [8],PBM binding z-score [9],PBM binding z-score [10]
AGTCAAAGTTCAGCTAGGTAACGTAAGATATGCT,0.153,2.1,0.968,0.836,1.67,3.01,1.8,2.29,1.19,4.37
ATCACTAGGTAAAGATAGTTCAGTGAATGCAAAT,3.21,2.54,1.22,1.14,0.795,1.02,0.598,0.654,1.19,0.635
TAGCCTAGGTCAGATCGGGACAGTATACGCTATA,0.601,1.73,-0.45,-0.46,0.479,1.74,-0.545,1.11,-0.615,3.11
CGTCAAAGTTCAACTAAGGTGACGTAAAGCACGC,0.538,2.53,-0.0247,0.457,4.07,5.89,4.65,4.4,1.76,5.17
ACTATTGGTTGACTTAGGGCAACCGATACGACGC,-0.408,0.507,0.7,0.813,-0.419,0.245,-0.0405,0.77,-0.0341,0.653
GCTGCTAGGTCAACTGATGGTCAGCTATAGCTCG,5.21,4.3,-0.479,-0.34,1.51,1.3,-0.342,2.91,0.342,4.31
GGATCGAGGGCATTCGAGTTGATAGCATGGCGAT,2.58,2.38,-0.372,-0.843,0.175,3.64,1.17,1.16,-0.556,1.83
TCGAGTAAGTTAGTCGGGGCATTCAGCCAACATA,0.848,-0.156,-0.534,-0.684,-0.634,-0.346,-0.239,-0.154,-0.863,-0.272
CCTCGGAGGACAACACGAGGTCAGAGCTGCCAGA,0.265,0.387,-0.876,-1.22,1.79,3.06,0.779,3.03,0.807,2.96
CCTCGGAGGACAACAGGACGTCAGAGCTGCCAGA,-0.431,-0.589,-0.661,-1.48,-0.0308,-0.587,-0.482,-0.32,-0.489,0.92
CCGACTGGGGCAAGCTTACCATAACGCACAGCCA,3.86,2.37,-0.563,-1.13,-0.678,-0.729,-0.611,-0.807,-0.606,0.697
CCGACTGGGGCATAAGGTTACCAAAAGCCAGCCC,2.7,3.25,-0.301,-0.942,0.779,0.576,-0.64,1.73,0.0494,1.81
GCTCGGAGGACAAGGTCAGCGCTTTGTCCGTAGA,0.29,1.07,-1.37,-1.53,1.12,2.18,-0.34,2.68,-0.859,3.88
ACTTACGGGTCAACGATGTTATAGCACGCGTATA,3.44,3.78,1.72,1.54,2.59,3.49,0.444,4.41,0.951,4.09
ATGGAAAGGTCGAAGGTGAGTATACCCACCCGAA,-0.138,2.06,1.21,0.517,1.61,2.99,0.649,4.14,0.905,3.78
GCTGCCAGGTCAACTGATGGTCAGCTAAAGCTCG,2.71,2.73,0.45,-0.276,4.33,2.76,-0.337,4.22,-0.0772,4.46
CCTCGGAGGACAGAAGGTCAGAGGTGTCCGCTTT,-0.101,0.357,-1.36,-1.55,0.853,1.4,0.183,2.11,0.0276,3.32
GCTGCTAGGTCAACTGATGGTTAGCTAAAGCTCG,5.04,4.29,1.41,-0.602,1.62,1.55,-0.971,2.73,-0.0413,4.31
TCAGACAGGTGAAGGTAGCTCAGGTACGCAGTCG,2.37,0.501,0.112,0.071,0.349,0.216,-0.0197,0.316,0.354,1.07
ACTAGCAGGCAAAGGGTCACTCAAGATTAGTCCG,0.313,2.76,-0.0407,-1.05,2.82,3.4,0.241,4.35,1.42,3.42
TCTTGTAGATCAACCGGAGGTTAAGAAAGATCGA,1.73,0.867,0.463,0.343,-0.156,0.984,0.000543,1.25,-0.186,0.743
TCATATAGCTAAAGGTGAAAGTCGAACGATATGA,1.54,1.41,0.485,1.01,0.548,0.662,0.459,1.51,0.712,1.62
CAAACTAGGCCAAGAGGTCAAAGTCCGCTTCCCG,6.71,6.57,1.38,0.62,2.87,5.62,1.75,6.34,1.51,4.2
TCTTGTAGATCAACAGGAGCTTAAGAAAGATCGA,1.16,0.103,0.548,-0.235,-1.17,-0.361,-0.82,-0.535,-0.604,-0.522
